# Measurements reported in ChEMBL document CHEMBL3988442, “University of Dundee, Small-Polar-MMV Screening Library” (2021).
# About 13,000 (27%) of roughly 48,000 compounds showed an effect of 50% or more. Some of the results follow.
# Test system: Wolbachia pipientis
# Assay: Anti-Wolbachia Cell-Based Screen
# Format: functional
# Design: scale not given: in the data most compounds retested in dose-response had high values
# Settings: 5 µM
row,Structure (SMILES),Percent Effect
1,CCN(CC)C(=O)CN1CCCC1c1nc(C)c2c(n1)N(C)C(=O)CC2 (stereo unspecified),125.7%
2,Cc1[nH]c2ccccc2c1-c1ccnc(N[C@@H](C)CO)n1,114.9%
3,CC[C@@H]1N(CC2CCOCC2)CCC[C@]12CCC(=O)N2.O=C(O)C(F)(F)F,-7.738%
4,CSC1(CNC(=O)N(C)Cc2ccc(C)s2)CCOCC1,-11.34%
5,COCC(O)CNC(=O)Nc1c(F)cc(F)cc1-c1ccccc1 (stereo unspecified),147.7%
6,CC(C)OCCN(Cc1cccc(O)c1)C1CCC(O)CC1 (stereo unspecified),-9.741%
7,NC(=O)c1c(SCCN2CCCCC2)sc2c(O)cc(=O)[nH]c12,88.72%
8,CN(C)c1cnn(CC(=O)N2CCN(c3ccccc3)CC2)c(=O)c1,3.087%
9,O=C(O)C(F)(F)F.O=C(O)C(F)(F)F.c1csc(CN2Cc3nc(CN4CCCC4)oc3C2)c1,109.9%
10,O=C(CCSc1ccccc1F)N1CCN(c2cnccn2)CC1,4.662%
11,CCN1C(=O)CCC12CCCN(S(=O)(=O)c1cccc(C)c1)CC2 (stereo unspecified),-13.05%
12,NC(=O)Cc1csc(NC(=O)C2CSCCC(=O)N2)n1 (stereo unspecified),2.989%
13,O=c1ccc(-c2ccccc2F)nn1CN1CCCCCC1,147.7%
14,COC[C@@H]1CC[C@H]2[C@H](CCN2S(=O)(=O)c2ccc(OC)cc2)O1,-8.82%
15,CSc1ccsc1C(=O)NS(=O)(=O)c1cccc(C#N)c1,-50.61%
16,CSC1(CNC(=O)c2cccc(-n3cccn3)c2)CCOCC1,126.6%
17,O=C(c1cscn1)N1C[C@H]2CCC[C@@]2(COCc2ccccn2)C1,128%
18,CC(O)CN1CCN(Cc2coc(-c3ccccc3Cl)n2)CC1 (stereo unspecified),6.495%
19,COc1ccc(-c2cc(C[C@@H]3C[C@H](N(C)C)C3(C)C)no2)cc1,1.876%
20,O=C(Nc1cccnc1-n1cncn1)N(C1CCCC1)C1CC1,-11.98%
21,CCn1nc(C)c2ncnc(NCCCN3CCOCC3)c21,9.832%
22,Cc1ccccc1[C@@H]1CN(CCCS(=O)(=O)N(C)C)C[C@H]1C(=O)O,-19.2%

row,Structure (SMILES),Percent Effect
1,O=c1cc(N2CCCCC2)cnn1Cc1noc(C2CCCO2)n1 (stereo unspecified),-0.8561%
2,O=C(CCCc1nc2ccccc2[nH]1)N1CCCC1c1ccncc1 (stereo unspecified),8.641%
3,Clc1ccc(CN2CCN(Cn3nccc3-c3cccnc3)CC2)s1,6.087%
4,CNC(=O)Cn1nc(C(C)C)c2cnn(C(C)(C)C)c2c1=O,-6.377%
5,Cc1nnc(SCCC(=O)N(C)Cc2ccc(F)cc2Cl)[nH]1,5.698%
6,CCOc1ncccc1CNC(=O)Nc1ccc(CC)cc1,115%
7,Cn1cc(S(=O)(=O)NCC2CCN(C(=O)Oc3ccccc3)CC2)cn1,-5.514%
8,COc1ccc(CNC2CCN(CCc3ccncc3)CC2)cc1O,-10.08%
9,CC(C)c1ccc(C2(C(=O)NCCS(N)(=O)=O)CCC2)cc1,-17.74%
10,COCC1c2c(cnn2C)CCN1Cc1ccoc1 (stereo unspecified),-6.273%
11,Cc1cc(CN(C)C(=O)CN2CCCCCC2=O)no1,104.9%
12,Cc1cc(F)ccc1S(=O)(=O)N1CCN(C)Cc2ccccc21,-7.823%
13,NC(=O)C(NC(=O)CSCc1ccc(Cl)s1)c1ccccc1 (stereo unspecified),12.02%
14,CCc1noc(CN(C)C(=O)c2ccnc(OC3CCC3)c2)n1,-5.488%
15,COc1ccc(CN2CCC[C@@H]3CN(C(=O)c4ccco4)C[C@@H]32)cc1.O=C(O)C(F)(F)F,6.144%
16,CN1C[C@H](O)C[C@H]1c1nc(-c2ccc(OC(F)(F)F)cc2)no1,-6.164%
17,Cn1ccnc1CN(CCO)Cc1ccc(C(F)(F)F)cc1,-12.47%
18,O=C1C(Nc2ccc3nccnc3n2)CCN1c1ccccc1 (stereo unspecified),8.259%
19,Cc1cc(C)cc(CN2C[C@@H]3OCCN(S(=O)(=O)N(C)C)[C@@H]3C2)c1,-1.729%
20,Cc1ccc(CN2CC[C@@H]3OCCN(S(C)(=O)=O)[C@H]3CC2)s1.O=C(O)C(F)(F)F,114.1%
21,O=C(NCc1cn2c(n1)CN(Cc1cccnc1)CC2)C1CCC1.O=C(O)C(F)(F)F.O=C(O)C(F)(F)F,-2.2%
22,O=C(NCCCSC1CCCCC1)C1NCCc2[nH]cnc21 (stereo unspecified),-0.8236%

row,Structure (SMILES),Percent Effect
1,COc1cccc(-c2nc(CNCc3cccnc3)cs2)c1,6.915%
2,O=C(O)C(F)(F)F.O=C(O)C(F)(F)F.c1nc2n(c1CN1CCCCC1)CCN(C1CCOC1)CC2 (stereo unspecified),7.057%
3,COCC(=O)Nc1ccc(-c2noc([C@@H]3CCCN3C(C)C)n2)cn1,57.87%
4,COc1cc(OC)cc(N2CCC(NC(=O)c3cccn3C)CC2)c1,-13.09%
5,Cc1nn(CC(=O)NCC2(C(N)=O)CCOCC2)c(C)c1Cl,113.9%
6,CC(Nc1ccc(N2C(=O)CCCC2=O)cc1)c1ccc(C#N)cc1 (stereo unspecified),-5.853%
7,COCC(=O)N1CCc2c(nnn2C)C1COCCN1CCCC1.O=C(O)C(F)(F)F (stereo unspecified),-0.9958%
8,O[C@H]1CC[C@@H](Cc2cc(-c3ccccn3)on2)O[C@@H]1CNCC1CC1,8.949%
9,Cc1cnn(CC2CCCCN2C(=O)c2ccc(N(C)C)nc2)c1 (stereo unspecified),89.91%
10,COCC(=O)N1CCC[C@]2(C(=O)N(C)C)CN(c3ccccn3)C[C@@H]2C1.O=C(O)C(F)(F)F,-6.724%
11,Cn1ccc(C2CCCCN2C(=O)c2cccc(-n3cccn3)c2)n1 (stereo unspecified),-0.8494%
12,CC(C1CC1)N(C)C(=O)c1cnc(-c2ccc3c(c2)OCO3)s1 (stereo unspecified),-9.871%
13,CC(=O)NCC(=O)NCC1(O)CCN(c2cnccn2)C1 (stereo unspecified),78.54%
14,Cc1cc(C)c2nc(CN3CCC(CN)C3)cc(O)c2c1 (stereo unspecified),-17.01%
15,CN(C)C(=O)COCC1CN(C2CCC2)Cc2ncn(C)c21.O=C(O)C(F)(F)F.O=C(O)C(F)(F)F (stereo unspecified),85.57%
16,Cc1nonc1-c1nc(C(C)C)nn1-c1ccc2c(c1)OCO2,-15.14%
17,Cc1nc(C)n(CC2CCCCN2CCS(C)(=O)=O)n1 (stereo unspecified),-3.909%
18,CN(C)C(=O)c1cncnc1-c1ccc(CNC(=O)C2CC2)cc1,73.6%
19,COc1ccc2c(c1)CN(CC1CC1)C(=O)CCN2CC(C)(C)O,98.75%
20,CCc1cc(O)n2nc(C3CCN(C(=O)c4cccnc4)CC3)cc2n1,97.39%
21,CCS(=O)(=O)N1CC(c2nc(-c3ccsc3)no2)C1,-8.132%
22,Cc1cc(C2CCCN(CCNS(=O)(=O)c3ccccc3)C2)n[nH]1 (stereo unspecified),94.49%

row,Structure (SMILES),Percent Effect
1,CCCN(CC1CC1)C(=O)CN1CCCC1c1cnn(C)c1 (stereo unspecified),-10.58%
2,CC(C)CN1CCNC(=O)C12CCN(S(=O)(=O)c1ccc(F)cc1)CC2,-14.33%
3,CN(Cc1ccccc1)C(=O)CN1CCCCC1Cn1cncn1 (stereo unspecified),-0.2947%
4,NC(=O)CN1CCCC(CCCc2ccccn2)(C(N)=O)C1 (stereo unspecified),100.4%
5,CNC(=O)[C@@H]1COC[C@H]2CN(C(=O)c3ccc(C)c(F)c3)C[C@H]21,1.789%
6,CC(C)(C)c1noc(CN2CCCC(CNS(N)(=O)=O)C2)n1 (stereo unspecified),-0.7485%
7,O=C(NCC1CCOC1)c1csc(Cc2ccccc2)n1 (stereo unspecified),5.242%
8,F[C@@H]1CN(CC2CC2)C[C@@H]1OCc1nc2cnccc2[nH]1,0.2441%
9,Cn1cc(S(=O)(=O)N2CCCC(Cn3cncn3)C2)cn1 (stereo unspecified),7.015%
10,Cc1nc[nH]c1CN(Cc1ccccc1)Cc1nccs1,10.51%
11,CC1c2ccc(F)cc2CCN1C(=O)c1[nH]c(=O)[nH]c(=O)c1N (stereo unspecified),98.7%
12,COCCC1CN(Cc2cn(CCC(N)=O)c3ccccc23)CCO1 (stereo unspecified),-2.901%
13,CNc1ccc(CC2CCCN(Cc3c[nH]cn3)C2)nn1 (stereo unspecified),113.9%
14,CCn1c(C2CCN(C(=O)c3cc(C4CC4)on3)CC2)nn(C)c1=O,94.75%
15,O=C(CSCC1CC1)N1CCCC(c2nccn2Cc2cccnc2)C1 (stereo unspecified),-14.92%
16,CC(=O)N1[C@H](Cn2cncn2)C[C@@H]2CN(CC3CC3)CC[C@@H]21.O=C(O)C(F)(F)F,-0.2509%
17,Cc1ccc(-n2nnc(C(=O)O)c2C)c(C)c1,89.24%
18,CC(NC(=O)NC1CCN(Cc2ccncc2)CC1)c1cccc(F)c1 (stereo unspecified),10.76%
19,COCCc1noc(CNC(=O)C2CC(=O)N(C(C)(C)C)C2)n1 (stereo unspecified),-10.49%
20,COc1c(CNC2CCOc3c(F)cccc32)c(C)nn1C (stereo unspecified),-5.109%
21,CCn1cc2c(n1)C(COC)CN(Cc1ccccn1)C2 (stereo unspecified),-2.413%
22,Cc1nccc(CN2CC[C@H](Oc3cccc(F)c3)[C@@](C)(O)C2)n1,-4.258%

row,Structure (SMILES),Percent Effect
1,CCn1cnnc1CNC(=O)N(C)Cc1cccc(Cl)c1Cl,-4.031%
2,CC(C)(CO)CCCNC(=O)NC1(C)Cc2ccccc2C1,128.7%
3,CCOc1ccc(-c2c(-c3ccccc3)ncn2C2CCNC2)cn1 (stereo unspecified),5.482%
4,COc1ccc(C2CCCCCN2Cc2cn(C)nc2C)cc1 (stereo unspecified),97.09%
5,c1cncc(NCCNC2CCSC2)c1 (stereo unspecified),14.04%
6,CC(NCc1cccc(C#N)c1)c1ccccn1.Cl (stereo unspecified),-10.04%
7,Cc1cc(N(C)C)nc(N2CCn3c(nnc3C(C)C)C2)n1,-5.2%
8,Cn1cncc1-c1nnc([C@H]2CCN(CC(C)(C)C)C2)o1,-4.073%
9,O=C(O)C(F)(F)F.O=C(c1ccc(F)cc1)N1C[C@H]2CCC[C@@]2(COCc2ccncc2)C1,3.034%
10,COc1ccc(SC(C)C(=O)N2CCC(C(=O)N3CCCC3)CC2)cc1 (stereo unspecified),-0.009577%
11,CN(c1cccnc1N1CCCC1)S(=O)(=O)c1cnn(C)c1,8.889%
12,N#Cc1cccc(NC(=O)N[C@H](CO)Cc2ccc(O)cc2)c1,-17.39%
13,Cc1cnccc1N1CCCN(C(=O)CCc2n[nH]c(C)c2C)CC1,-9.911%
14,CC(C)(CNC(=O)C1(c2cccc(Br)c2)CCOCC1)C(=O)O,-13.82%
15,Cc1cnc(C(=O)N2CCC3(CC2)CC(c2ccncc2)C(=O)N3)cn1 (stereo unspecified),-2.987%
16,CCN1CCC2(CC1)CC(NC(=O)N(C)C)c1cc(C)ccc12.O=C(O)C(F)(F)F (stereo unspecified),-13.82%
17,O=C(Cc1cccs1)NCC1(O)CCSC1 (stereo unspecified),0.8903%
18,CC(C)N(C(=O)Cn1nc2n(c1=O)CCCCC2)C1CCC1,81.53%
